In PubChem BioAssay AID686971 (National Center for Advancing Translational Sciences (NCATS), 2013):
In all, about 360,000 compounds went through this assay and about 7,500 (2.1%) were called active. A call without a number means that no potency is given here. Another 8% or so got no clear call; they are omitted. This excerpt belongs to a sample that is enriched for actives. Values without a mark were called inactive. Calls come from the whole dose curve; as a rule, active = well fitted cell-killing curve with a large enough effect; inconclusive = small, poorly fitted or top-dose-only effect, or effect the other way, or another doubt; inactive = no such curve, though single readings can be large or run the other way.

experiment: qHTS for induction of synthetic lethality in tumor cells producing 2HG: qHTS for the HT-1080-IDH1KD cell line; conditions: HT-1080 IDH1 knockdown viability, ATP luminescence, 48 h; series mostly up to 46.1 µM
Summary of the method: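 After a 2 h attachment period, IDH1KD HT-1080 cells took pin-transferred compound for 48 h at 37 °C; ATP-based luminescence after 10 min room-temperature reagent incubation reported viability.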
Potency is the fitted concentration of half-maximal effect.

SMILES	Potency	activity, negative = toxicity
Cc1cc(C(=O)N2CCCC2(C)C(=O)O)c(C)o1 (centres undefined)	inactive	–
COCCNC(=O)c1cc2c(Br)ccc(Br)c2nc1N	inactive	–
O=C(NC(Cc1c[nH]c2ccccc12)C(=O)N/N=C/c1ccc(Br)cc1)c1cccs1 (centres undefined)	32.6 µM (active)	–
COc1cc(/C=C2\Oc3ccc(C#Cc4ccc(O)cc4)cc3C2=O)cc(OC)c1	inactive	–
CCOC(=O)[C@H]1Nc2ccc(Cl)cc2[C@@H]2[C@H]1C1CC(c3ccccc31)N2C(=O)OCc1ccccc1 (some centres undefined)	inactive	–
CC(=O)OC[C@@H]1CN(Cc2ccccc2)C[C@H](n2cnc3c(NCc4ccco4)ncnc32)O1	inactive	–
CCOC(=O)Cc1ncccc1C(=O)Nc1ccc(OC(F)(F)F)cc1	20.6 µM (active)	–
OC[C@@H]1CN(C2CCCC2)C[C@H](n2cnc3c(NC4CCC4)ncnc32)O1	inactive	–
CCOC(=O)c1c(C)[nH]c(C)c1C(=O)COC(=O)/C=C/c1cccc([N+](=O)[O-])c1	inactive	–
COC(=O)c1ccc(NC(=O)Nc2ccc(C)cc2)cc1	inactive	–
O=C(NCc1ccc2c(c1)OCO2)c1cc(F)c(F)cc1Cl	inactive	–
Cc1ccc(NC(=O)[C@H](Cc2ccccc2)NC(=O)CC[C@H]2O[C@@H](n3ccc(=O)[nH]c3=O)[C@H](O)[C@@H]2O)cc1C	inactive	–
C[C@H](CO)N1C[C@H](C)[C@H](CN(C)C(=O)c2ccncc2)OCc2ccccc2-c2c(n(C)c3ccccc23)C1=O	inactive	–
COC(=O)c1cc(OC)ccc1-c1ccc(OC)cc1	–	-0.423% [at 9.24 µM]
C=CCn1c(CC(=O)Nc2cccc(OC)c2)nnc1SCC(=O)NC1CCCCC1	inactive	–
COc1ccc(-c2ccc(C(=O)NCCN3CCOCC3)c3occc23)c(C)c1	18.4 µM (active)	–
COc1ccc(N2c3ccccc3CN(Cc3ccccc3)[C@@H](C)[C@H]2Cc2ccc(-c3ccccc3)cc2)cc1	inactive	–
COc1ccc(C(=O)OCC(=O)Nc2cc(C)on2)cc1F	inactive	–
CC(C)C1CCN(C(=O)C2CCC(=O)N(C3CCCCCC3)C2)CC1 (centres undefined)	inactive	–
C[C@H]1CN([C@@H](C)CO)C(=O)CCCn2cc(nn2)CO[C@@H]1CN(C)C(=O)Nc1ccccc1	inactive	–
COC(=O)Cc1ccc(OCC(=O)Nc2ccc(OC(F)(F)F)cc2)cc1	inactive	–
Cc1nc2c(OCc3ccc(Cl)cc3Cl)cccn2c1N(C)CC1CC1	14.6 µM (active)	–
Cc1ccccc1-c1ccc2c(c1)O[C@@H](CN(C)Cc1ccc(C(=O)O)cc1)[C@@H](C)CN([C@H](C)CO)S2(=O)=O	inactive	–
Cc1ccc(NC(=S)N(CCN2CCCCC2)Cc2ccco2)cc1C	inactive	–
O=C(NN=Cc1ccccc1)c1ccccc1	inactive	–

SMILES	Potency	activity, negative = toxicity
CCCc1ccc(C(O)c2ncc(-c3cccc(OC)c3)[nH]2)cc1 (centres undefined)	inactive	–
COc1ccc(CCNC(=O)/C(C#N)=C2\N=C(NC(=O)c3cccs3)c3ccccc32)cc1	inactive	–
CNc1cnc(-c2cc(OC)c(OC)c(OC)c2)cn1	inactive	–
COc1ccc(S(=O)(=O)N2CCC(C(=O)NCCC(=O)NCCc3cccc(F)c3)CC2)cc1	inactive	–
Cc1ccc(S(=O)(=O)N2CC[C@H]3[C@@H](C2)C(=O)C[C@@H](c2ccccc2)N3S(=O)(=O)c2ccc(C)cc2)cc1	inactive	–
COC(=O)C1=C(Nc2ccc(C)cc2)C=C(C)C(C(=O)OC)C1c1ccc(F)cc1 (centres undefined)	11.2 µM (active)	–
CC(C)Cn1cc(-c2cncc3nccn23)cn1	inactive	–
COc1ccc(NC(=O)CSc2nnnn2-c2cccc(OC)c2)cc1	inactive	–
COc1ccc(-c2nnc(SC(C)C(=O)NC3CC3)o2)cc1 (centres undefined)	inactive	–
O=C(N=C1SC2CS(=O)(=O)CC2N1Cc1ccccc1)c1ccccc1 (centres undefined)	inactive	–
COc1cccc(-c2ccc3c(c2)N(Cc2ccccc2OC)C(=O)C(C)S3)c1 (centres undefined)	inactive	–
COc1cccc(-n2c(SCC(=O)NC3CCS(=O)(=O)C3)nc3ccccc3c2=O)c1 (centres undefined)	inactive	–
Cc1ccc(Nc2nc(-c3ccc(O)cc3O)cs2)nc1	1.84 µM (active)	–
NS(=O)(=O)c1ccc(CCNS(=O)(=O)c2cccc3cccnc23)cc1	inactive	–
O=C(OCC(=O)N1CCCCCC1)c1cccc(Cl)c1Cl	inactive	–
COc1ccc(/C=C/C(=O)N2CCCC2)cc1OC	inactive	–
Cc1ccc(-c2ccc(CN3C(C)C(=O)N(Cc4cn(CCC5OCCCO5)nn4)CCS3(=O)=O)cc2)cc1 (centres undefined)	inactive	–
Cc1sc2nc(SCC(N)=O)n(C)c(=O)c2c1C	inactive	–
O=C(NCc1ccco1)c1cccc(-c2ccc3nncn3c2)c1	inactive	–
Cc1ccc(-c2ccc(CN3C(C(C)C)C(=O)N(Cc4cn(CCC5OCCCO5)nn4)CCS3(=O)=O)cc2)cc1 (centres undefined)	inactive	–
COc1ccc(C(C(=O)NCc2ccccc2)n2c(=O)c(-c3ccccc3)nc3ccccc32)cc1 (centres undefined)	inactive	–
C#CCNC(=O)C[C@@H]1C[C@@]2(C(=O)OCC)CCCC=C2N(Cc2ccco2)C1=O	inactive	–
COc1cc(C=NC2CCCCC2)ccc1O	inactive	–
Cc1ccc(S(=O)(=O)Nc2nc(C)cc(-n3nc(C)cc3C)n2)cc1	15.8 µM (active)	–
CC1(C(=O)NS(=O)(=O)c2ccc(C#N)cc2)CCN1C(=O)c1ccc(C2CCCCC2)cc1 (centres undefined)	inactive	–

SMILES	Potency	activity, negative = toxicity
CCOC(=O)N1C(=O)C[C@](Sc2ccc(C)cc2)(C(=O)OC)[C@H]1c1ccccc1	inactive	–
Cc1cc2c(cc1C)N1C(=O)c3cc4ccccc4cc3NC(=O)C1C(=O)N2 (centres undefined)	inactive	–
COc1ccc(-c2nn(-c3ccccc3)cc2CN2CCCO2)c(F)c1	inactive	–
CC(Oc1ccc(Br)cc1)C(=O)NC1CCCCCC1 (centres undefined)	inactive	–
Cc1cc(Br)cn2c(Cc3ccccc3C(F)(F)F)c(C3CCCCC3)nc12	inactive	–
CCCCOC(=O)Nc1nnc(CC(=O)NCc2ccccc2)s1	5.17 µM (active)	–
Nc1c(-c2ccccc2)nnn1Cc1ccccc1	inactive	–
Cn1c(=O)[nH]c(=O)c2c1[nH]c(=S)n2Cc1ccccc1	inactive	–
COc1cc(OC)cc(C(=O)N[C@H](C(=O)Nc2nc3ccccc3[nH]2)C(C)C)c1	1.3 µM (active)	–
C[C@H]1CN([C@@H](C)CO)C(=O)CCCn2nncc2CO[C@@H]1CN(C)S(=O)(=O)c1cccc(C#N)c1	inactive	–
NS(=O)(=O)c1ccc(CNC(=O)c2cc(S(=O)(=O)N3CCOCC3)ccc2N2CCCC2)cc1	inactive	–
c1coc(CNc2ncnc3ccccc23)c1	20.6 µM (active)	–
Cc1ccc(S(=O)(=O)NN=C2CC(C)(C)CC(=O)C2(C)C)cc1	inactive	–
CS(=O)(=O)Nc1cccc(-c2cn3ccccc3n2)c1	inactive	–
O=C(COC(=O)c1ccc([N+](=O)[O-])cc1Cl)NC(=O)c1ccccc1	inactive	–
COC(=O)[C@@]1(Cc2ccc(F)cc2)[C@H]2c3cc(C(=O)N4CCCC4)n(C[C@H](O)CO)c3C[C@H]2CN1C(=O)c1ccccc1	inactive	–
Cc1cc(Nc2ccc(C)c(C)c2)n2ncnc2n1	inactive	–
Cc1cc(C(=O)CCl)c(C)n1CC1COc2ccccc2O1 (centres undefined)	14.6 µM (active)	–
Cc1[nH]c2ccccc2c1C(=O)CSCC(=O)O	inactive	–
Cc1cc(=O)oc2cc(OCC3CC(c4ccccc4Cl)=NO3)ccc12 (centres undefined)	0.447 µM (active)	–
O=Cc1cn(CCOc2ccc(F)cc2)c2ccccc12	inactive	–
COc1ccc(CC(=O)N/N=C/c2cc([N+](=O)[O-])cc(Br)c2O)cc1	inactive	–
Cc1cccc(CN2CCN(C3CN(Cc4cn(Cc5cc(C)cc(C)c5)nn4)S(=O)(=O)C3)CC2)c1 (centres undefined)	inactive	–
CCC1OC(C2CC2)CC2=C1C(=O)OC(C)(C)O2 (centres undefined)	inactive	–
C[C@H]1Cn2cnc(C(=O)N[C@@H](Cc3c[nH]c4ccccc34)C(=O)OC(C)(C)C)c2C(=O)N1	inactive	–

SMILES	Potency	activity, negative = toxicity
Cc1[nH]c2ccccc2c1C(=O)CN1CCCC(C)C1 (centres undefined)	inactive	–
Oc1c(Cl)cc(Cl)cc1/C=N/c1ncn[nH]1	inactive	–
CCN1CCN(c2cc3nc(C)n(Cc4ccccc4)c(=O)c3cc2NC(=O)c2ccccc2F)CC1	20.6 µM (active)	–
COc1ccc(/C=N/NC(=O)CNC(=O)c2ccc(S(=O)(=O)N3CCCC3)cc2)c(OC)c1	inactive	–
CCOc1ccccc1NC(=O)Cn1nnc(C(=O)NCc2cccs2)c1N	0.411 µM (active)	–
OC[C@@H]1CN(Cc2ccc(Cl)cc2)C[C@H](n2cnc3c(NCc4ccncc4)ncnc32)O1	inactive	–
Cc1ccc2cccc([N+](=O)[O-])c2n1	inactive	–
CC1(C(=O)NS(=O)(=O)c2ccc(C#N)cc2)CCN1C(=O)CC1CCCC1 (centres undefined)	inactive	–
COc1cccc(/C=N/NC(=O)CNC(=O)c2ccc(S(=O)(=O)N3CCOCC3)cc2)c1OC	inactive	–
CCC(C)C(CO)NC(=O)/C=C/[C@H]1O[C@@H](n2cnc3c(NC(=O)c4ccccc4)ncnc32)[C@H](O)[C@@H]1O (some centres undefined)	inactive	–
O=[N+]([O-])/C=C/c1ccc2c(ccn2Cc2ccccc2)c1	16.4 µM (active)	–
CN(C)c1ccc(C2N(C)C(=O)c3ccccc3N2C)cc1 (centres undefined)	inactive	–
O=[N+]([O-])c1ccc(CN2CC(N3CC=CC3)CS2(=O)=O)cc1 (centres undefined)	inactive	–
COc1ccc(-c2[nH]ncc2CN(C)Cc2c(C)n[nH]c2C)c(OC)c1	inactive	–
O=C(Cc1ccccc1)NCc1ccc(F)cc1	inactive	–
CCN(CC(=O)Nc1ccc(NC(C)=O)cc1)C(=O)C1CC(=O)N(c2ccc3c(c2)OCCO3)C1 (centres undefined)	inactive	–
C=CCSc1nc2c(c(=O)[nH]c(=O)n2C)n1Cc1ccccc1	inactive	–
COc1cc(NC(=O)c2[nH]cnc2C(N)=O)cc(C(=O)Nc2cccc(C(F)(F)F)c2)c1	20.6 µM (active)	–
Cn1cccc1/C=N/NC(=O)c1ccc(OC(F)(F)C(F)F)cc1	inactive	–
Cc1ccc(OCC(=O)OC(C)CN(C)Cc2ccccc2)cc1 (centres undefined)	inactive	–
CC1=C(C)CC(C(=O)NNC(=O)c2ccccc2O)C(C(=O)O)C1 (centres undefined)	inactive	–
CC(=O)c1cc(CN2CCC(C(=O)Nc3cccc(-c4cscn4)c3)CC2)cs1	inactive	–
CC1(C)CC(=O)C=C(c2ccccc2CO)C1=O	inactive	–
CC(C)c1ccccc1OCC(O)CN(CC(O)COc1cccc2ccccc12)C(C)C (centres undefined)	25.9 µM (active)	–
